# NALP3 yeast inh: blocks the NALP3 inflammasome reconstituted in yeast | 330,000 tested, 0.39% active | Yeast reconstituted NLRP3/ASC/caspase-1, beta-gal luminescence, 24 h | AID 2825 | inhibition, % at 10 µM;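 active = inhibition of 50% or more; inactive = inhibition below 50%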;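 also: plate controls were induced DMSO wells for no effect and uninduced yeast grown without galactose for full effect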
# tim10-1 inh: tim10-1 yeast growth inhibition. 330,000 tested, 2.2% active. S. cerevisiae tim10-1 ts strain growth, BacTiter-Glo, 24 h. AID 463190. inhibition, % at 20 µM;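 active = inhibition of at least 40%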;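 also: mutant grown at 25 °C; 0% = DMSO wells with yeast and 100% = wells holding no yeast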
# PfHsp90 set2: inhibits growth of yeast expressing Plasmodium falciparum Hsp90; inhibition, % at 9.4 µM; 310,000 tested, 0.32% active; AID 504621; S. cerevisiae expressing PfHsp90, BacTiter-Glo ATP, 48 h; yeast lacking PDR1 and PDR3 efflux regulators;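 active = every replicate shows inhibition above about 80%, whatever the replicate mean, limit read from the data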;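 also: 0% = DMSO neutral controls and 100% = 20 µM radicicol positive controls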
# TIM10 inh: growth inhibitors of TIM10 yeast strain | S. cerevisiae TIM10 strain growth, BacTiter-Glo luminescence, 24 h | inhibition, % at 10 µM | 330,000 tested, 1.4% active | AID 463195;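 active = inhibition of 40% or more at the single tested concentration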;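 also: wild-type TIM10 isogenic control strain grown at permissive 25 °C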
# tim23-1 inh: inhibits growth of tim23-1 mutant yeast; S. cerevisiae tim23-1 growth, BacTiter-Glo luminescence, 24 h; inhibition, % at 20 µM; 330,000 tested, 1.3% active; AID 463212;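 active = growth inhibition of the mutant yeast at or above 50%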;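 also: temperature-sensitive mutant grown at 25 °C; plate controls were DMSO-treated mutant yeast for no effect and medium wells lacking yeast for full effect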
# An asterisk follows results filed as active; nt = not tested or not shown. Shown are actives, neighbours in structure and some others; about 3.7% of the full set was active somewhere.
SMILES,NALP3 yeast inh,tim10-1 inh,PfHsp90 set2,TIM10 inh,tim23-1 inh
COc1ccc(-c2nn(-c3ccccc3)cc2C(=O)N2CCN(S(=O)(=O)c3ccccc3[N+](=O)[O-])CC2)cc1,nt,nt,99*,nt,nt
O=C(N/N=C/c1cc2c3c(c1O)CCCN3CCC2)c1ccccc1O,nt,nt,107*,nt,nt
Cc1ccc(C(C)C)c(OCC(=O)Nc2cccc(S(=O)(=O)NC3=NCCCCC3)c2)c1,10,30,-14,14,16
COc1ccccc1C=NNc1nc(C)cc(=O)[nH]1,nt,nt,-10,nt,nt
O=C(/C=C/c1ccccc1)c1cc(Br)ccc(=O)c1O,22,-1,82*,-8,0
CC(=O)N(C)c1ccc(OCC(O)Cn2c3ccc(Cl)cc3c3cc(Cl)ccc32)cc1 (stereo not given),10,39,98*,39,24
CCc1cc(=O)oc2cc(OC(C)C(=O)NCc3ccccn3)ccc12 (stereo not given),1,12,-1,-4,-6
Cc1ccc(-c2nc3cccnc3s2)cc1NS(=O)(=O)c1ccc2c(c1)OCCO2,-19,27,89*,16,35
N/C(Cc1ccc([N+](=O)[O-])cc1)=N\OC(=O)c1ccco1,11,21,-24,27,26
CCOC(=O)C1CCCN(S(=O)(=O)Cc2ccc(Cl)cc2)C1 (stereo not given),8,-2,17,-10,14
CCC(C)[C@H](N)c1nnc(SCC(=O)Nc2ccc(C)cc2C)o1 (stereo not given in full),-11,14,-1,12,6
CC(C)N1CCN(c2ccc(OC[C@H]3CO[C@](Cn4cncn4)(c4ccc(Cl)cc4Cl)O3)cc2)CC1,22,-53,101*,-98,-161
CC(Oc1ccc(Cl)cc1)C(=O)NNC(=S)NC(=O)c1ccco1 (stereo not given),36,-4,103*,-11,16
CCCCOc1ccc(C2=CSC3=NCCN23)cc1[N+](=O)[O-],6,-24,12,-6,-9
COc1ccc(NC(=O)C2CCCN2S(=O)(=O)c2cccc3cccnc23)c(OC)c1 (stereo not given),-4,-28,102*,-61,0
CCCCOc1ccc(C(=O)NNC(=S)NC(=O)CC)cc1,nt,nt,106*,nt,nt
Cc1ccc(NC(=S)N2CCN(c3ccccc3F)CC2)c(C)c1,38,18,3,15,45
CN(C)c1ccc(-c2cc(O)c3ncccc3c2)cc1,22,19,101*,-8,5
Cc1[nH]c2ccccc2c1C(=O)CN1C(=O)C(=O)N(CCC2=CCCCC2)C1=O,18,10,-3,10,24
Cc1nn(C2CCS(=O)(=O)C2)c(Cl)c1/C=C/C(=O)OCC(N)=O (stereo not given),12,-15,22,0,12
CC(=O)Oc1ccccc1C(=O)C=Cc1cccc([N+](=O)[O-])c1,nt,nt,106*,nt,nt
On1ccccc1=S,nt,nt,107*,nt,nt
O=C(Nc1nc(-c2ccccn2)cs1)c1ccc(-c2ccccc2F)o1,9,39,96*,21,23
c1cncc(CNc2ncnc3ccc(-c4ccc5c(c4)OCCO5)cc23)c1,-9,14,21,7,28
C/C=C(\C)C(=O)Nc1cccc(C2=NOC3(C2)C[C@H](C(N)=O)N(C(=O)CC#N)C3)c1 (stereo not given in full),2,-1,-2,7,10
SMILES,NALP3 yeast inh,tim10-1 inh,PfHsp90 set2,TIM10 inh,tim23-1 inh
CCCC(=O)NC1=C(Cl)C(=O)c2ccccc2C1=O,nt,nt,146*,nt,nt
O=C1c2cc(Cl)ccc2-c2c(O)cc(Cl)cc21,nt,nt,97*,nt,nt
CCOC(=O)C(Cc1ccccc1)C(=O)Nc1cccc2ccccc12 (stereo not given),-4,34,10,2,22
CCN(CC)c1ccc(C(=C2C=CC(=[N+](CC)CC)C=C2)c2ccc(N(CC)CC)cc2)cc1,nt,nt,136*,nt,nt
Cc1ccc(C)c(C(=O)COC(=O)c2ccc(Br)o2)c1,5,25,-34,14,22
COc1ccc(C=CC(=O)c2ccc(OC)c(OC)c2O)cc1OC,nt,nt,23,nt,nt
O=C(Cc1ccccc1)NN1CCCCC1,7,9,-4,-7,6
Cc1ccc(S(=O)(=O)N2CCN(c3nn(C)c(=O)n(C)c3=O)CC2)cc1C,23,17,23,4,12
CCC(=O)N1CCN(c2cc(N3CCCC3)c(F)cc2[N+](=O)[O-])CC1,31,7,10,12,15
CCN(CC(=O)Nc1ccccc1OC)CC(=O)Nc1ccccc1-c1ccccc1,-2,37,-2,7,8
NNC(=O)c1cc2ccccc2[nH]1,1,-19,-5,-1,2
Cc1ccc(N2C(=O)C3C4C=CC(CNC(=S)N5CCN(c6ccccn6)CC5)(O4)C3C2=O)cc1 (stereo not given),22,16,104*,3,2
CC(C(=O)N1CCc2ccccc21)N1CCN(Cc2ccc(Cl)cc2)CC1 (stereo not given),23,-28,42,-58,4
CC(C)(C)C(=O)Nc1nnc(SCc2cccc(F)c2)s1,45,3,-4,8,30
O=C(Nc1nnc(-c2ccc3c(c2)CCCC3)o1)c1ccc(Cl)cc1Cl,24,28,105*,18,35
CCCCCCCCOC(=O)c1cc([N+](=O)[O-])c(Sc2ncnc3nc[nH]c23)c([N+](=O)[O-])c1,nt,nt,107*,nt,nt
COc1cccc(/C=C/c2ccc3cccc(O)c3n2)c1,6,17,103*,15,22
CCOC(=O)c1cc([N+](=O)[O-])c([N+](=O)[O-])cc1NC(C)=O,nt,nt,100*,nt,nt
Clc1ccccc1CN(Cc1ccco1)Cc1nnnn1C1CCCC1,11,11,85*,-16,7
O=Nc1c(O)c2ccccc2c2ccccc12,nt,nt,111*,nt,nt
Cc1cccc(Nc2nc(N)c([N+](=O)[O-])c(N3CC(C)CC(C)C3)n2)c1 (stereo not given),6,-3,101*,16,29
COc1ccc2c(c1)CC/C(=C\c1ccc(OC)c(Cn3cccn3)c1)C2=O,8,23,nt,6,32
O=C(Nc1cccc(C(F)(F)F)c1)Oc1ccc(Cl)c2cccnc12,nt,nt,124*,nt,nt
COC(=O)c1cc2ccc(OC)cc2c2cc(OC)c(OC)cc12,14,7,-8,0,42
CCOC(=O)N1CCC(N2C(=O)c3ccccc3C2Nc2ccc(Cl)cn2)CC1 (stereo not given),5,40,-62,27,40
O=C(Cc1c(O)c2ccccc2oc1=O)c1ccc(C(F)(F)F)cc1,10,1,13,5,7
COc1cccc(Oc2cn[nH]c2-c2ccc(OCC(=O)NN)cc2O)c1,-1,30,-3,-8,22
O=C(Nc1nc(-c2ccccc2)c(-c2ccccc2)o1)c1ccc(F)cc1,-39,33,105*,35,23
